# Measured values reported in PubChem BioAssay (NCATS).
# Records with an inconclusive call do not appear. Where a call stands in place of a potency, no number is given. Calls of active or inactive are those of the source. The call rests on the fitted dose curve; in most records, active means well fitted inhibition curve with a large enough effect; inconclusive means small, poorly fitted or top-dose-only effect; inactive means flat fitted curve, though single readings scatter.
# Test system: PC26
# Experiment: qHTS profiling for inhibitors of Plasmodium falciparum proliferation (AID 504749); further: nearly all actives have a fitted effect of over 60% in size
# Conditions: P. falciparum in erythrocytes, SYBR Green DNA, 72 h; series mostly up to 28.7 µM
# Procedure, shortened: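 Readout was DNA-dye fluorescence from lysed cultures, ex 485/em 535 nm. Parasitized red cells had grown 72 h with compound; data scaled between 0.29 uM artemisinin and DMSO wells and corrected using vehicle-only plates.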
smiles,measurement,value
CC(C)CN(C[C@@H](O)[C@H](Cc1ccccc1)NC(=O)O[C@H]1CCOC1)S(=O)(=O)c1ccc(N)cc1,Potency,inactive
